Data: the supplement of paper PMC10849652
The full data set covers some 7,900 targets. This sample favours those with a hit. About 0.6% of all pairs of compound and target were hits.

Assays:
Experiment in all cases: log2 fold change, soluble protein after heating vs DMSO (PISA); higher = thermal stabilisation; K562 cells, 10 uM, 30 min; active = over 0.2 and 3.5 SD of the protein, either way, in both replicates (recomputed)
ZEB2 = ZEB2 (UniProt O60315)
Outline: (§1)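 K562 cells at 2×10^6 cells/mL were exposed to 10 μM compound for 30 min, then aliquots were heated for 3 min across 48°C-58°C, pooled, and extracted in PBS containing 0.5% NP-40 at 4°C. The supernatant after 21,000xg for 90 min was taken as soluble protein and measured by TMTpro 16plex LC-MS/MS with channel sums equalised. Thermal stability is reported relative to control samples, with values from duplicates. Fold changes are given on a log2 scale.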

ZER1 = ZER1 (UniProt Q7Z7L7)
Outline: as §1

ZFAND5 = ZFAND5 (UniProt O76080)
Outline: as §1

ZFAND6 = ZFAND6 (UniProt Q6FIF0)
Outline: as §1

ZFP91 = ZFP91 (UniProt Q96JP5)
Outline: as §1

ZFPL1 = ZFPL1 (UniProt O95159)
Outline: as §1

ZMAT2 = ZMAT2 (UniProt Q96NC0)
Outline: as §1

ZMYM1 = ZMYM1 (UniProt Q5SVZ6)
Outline: as §1

ZMYM3 = ZMYM3 (UniProt Q14202)
Outline: as §1

ZNF143 = ZNF143 (UniProt P52747)
Outline: as §1

Measured: log2 fold change

ZFAND5, sequence (O76080 whole entry, looked up): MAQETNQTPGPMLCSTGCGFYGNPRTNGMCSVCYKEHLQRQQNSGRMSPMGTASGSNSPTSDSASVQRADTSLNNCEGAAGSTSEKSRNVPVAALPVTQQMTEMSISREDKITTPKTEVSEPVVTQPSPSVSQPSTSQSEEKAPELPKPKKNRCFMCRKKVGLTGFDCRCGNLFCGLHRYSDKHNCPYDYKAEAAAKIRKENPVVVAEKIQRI
ZMYM1, sequence (Q5SVZ6 whole entry, looked up): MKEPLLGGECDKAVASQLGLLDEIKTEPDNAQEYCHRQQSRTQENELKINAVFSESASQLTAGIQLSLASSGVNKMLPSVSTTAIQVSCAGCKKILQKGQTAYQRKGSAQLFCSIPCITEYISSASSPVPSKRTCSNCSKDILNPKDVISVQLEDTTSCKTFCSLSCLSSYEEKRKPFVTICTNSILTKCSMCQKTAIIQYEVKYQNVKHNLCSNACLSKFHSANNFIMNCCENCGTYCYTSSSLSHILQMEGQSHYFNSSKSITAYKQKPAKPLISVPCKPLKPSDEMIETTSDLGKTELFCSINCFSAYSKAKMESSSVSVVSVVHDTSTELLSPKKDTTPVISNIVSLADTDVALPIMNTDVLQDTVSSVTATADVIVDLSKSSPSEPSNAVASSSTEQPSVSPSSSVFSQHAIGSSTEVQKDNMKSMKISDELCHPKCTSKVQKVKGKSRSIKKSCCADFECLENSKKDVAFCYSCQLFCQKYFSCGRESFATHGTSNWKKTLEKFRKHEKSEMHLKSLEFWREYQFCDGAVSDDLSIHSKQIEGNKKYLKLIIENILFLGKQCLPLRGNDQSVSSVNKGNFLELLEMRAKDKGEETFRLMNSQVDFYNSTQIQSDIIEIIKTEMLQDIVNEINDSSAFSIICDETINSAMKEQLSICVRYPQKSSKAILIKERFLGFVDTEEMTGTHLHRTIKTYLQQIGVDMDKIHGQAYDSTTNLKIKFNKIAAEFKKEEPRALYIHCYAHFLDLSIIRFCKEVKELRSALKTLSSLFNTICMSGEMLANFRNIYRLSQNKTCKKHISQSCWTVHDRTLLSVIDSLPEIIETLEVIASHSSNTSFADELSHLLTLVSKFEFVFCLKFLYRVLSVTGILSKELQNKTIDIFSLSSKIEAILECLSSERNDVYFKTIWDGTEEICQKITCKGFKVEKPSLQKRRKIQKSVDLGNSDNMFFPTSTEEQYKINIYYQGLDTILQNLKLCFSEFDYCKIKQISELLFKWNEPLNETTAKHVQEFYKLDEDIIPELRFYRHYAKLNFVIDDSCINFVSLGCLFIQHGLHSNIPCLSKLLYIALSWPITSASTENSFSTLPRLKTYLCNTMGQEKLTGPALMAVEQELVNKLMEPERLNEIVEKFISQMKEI
ZFP91, sequence (Q96JP5 whole entry, looked up): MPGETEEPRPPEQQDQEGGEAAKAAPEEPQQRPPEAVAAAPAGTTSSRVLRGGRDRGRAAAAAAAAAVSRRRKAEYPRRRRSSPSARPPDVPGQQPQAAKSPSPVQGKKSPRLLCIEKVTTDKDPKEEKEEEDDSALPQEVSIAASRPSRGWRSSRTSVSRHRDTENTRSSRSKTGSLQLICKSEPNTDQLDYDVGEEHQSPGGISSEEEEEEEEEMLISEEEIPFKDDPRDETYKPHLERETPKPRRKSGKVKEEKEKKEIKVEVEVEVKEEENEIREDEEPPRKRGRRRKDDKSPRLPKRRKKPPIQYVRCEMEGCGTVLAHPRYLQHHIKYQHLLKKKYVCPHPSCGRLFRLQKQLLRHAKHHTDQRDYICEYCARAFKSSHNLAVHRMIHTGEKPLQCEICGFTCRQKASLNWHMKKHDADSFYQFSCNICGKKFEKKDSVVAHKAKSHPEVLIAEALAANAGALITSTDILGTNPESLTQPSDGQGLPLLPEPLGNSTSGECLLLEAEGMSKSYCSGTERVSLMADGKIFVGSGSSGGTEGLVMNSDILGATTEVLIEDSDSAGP
ZFPL1, sequence (O95159 whole entry, looked up): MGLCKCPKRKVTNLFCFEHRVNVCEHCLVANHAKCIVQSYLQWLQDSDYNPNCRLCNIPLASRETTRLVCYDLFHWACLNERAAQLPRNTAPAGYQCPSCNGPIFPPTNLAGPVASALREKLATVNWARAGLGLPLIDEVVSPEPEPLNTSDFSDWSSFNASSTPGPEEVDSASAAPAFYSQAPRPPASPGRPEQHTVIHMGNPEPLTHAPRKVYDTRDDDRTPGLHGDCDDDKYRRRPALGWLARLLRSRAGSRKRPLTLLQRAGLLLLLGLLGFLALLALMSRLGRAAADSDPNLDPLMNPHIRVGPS
ZEB2, sequence (O60315 whole entry, looked up): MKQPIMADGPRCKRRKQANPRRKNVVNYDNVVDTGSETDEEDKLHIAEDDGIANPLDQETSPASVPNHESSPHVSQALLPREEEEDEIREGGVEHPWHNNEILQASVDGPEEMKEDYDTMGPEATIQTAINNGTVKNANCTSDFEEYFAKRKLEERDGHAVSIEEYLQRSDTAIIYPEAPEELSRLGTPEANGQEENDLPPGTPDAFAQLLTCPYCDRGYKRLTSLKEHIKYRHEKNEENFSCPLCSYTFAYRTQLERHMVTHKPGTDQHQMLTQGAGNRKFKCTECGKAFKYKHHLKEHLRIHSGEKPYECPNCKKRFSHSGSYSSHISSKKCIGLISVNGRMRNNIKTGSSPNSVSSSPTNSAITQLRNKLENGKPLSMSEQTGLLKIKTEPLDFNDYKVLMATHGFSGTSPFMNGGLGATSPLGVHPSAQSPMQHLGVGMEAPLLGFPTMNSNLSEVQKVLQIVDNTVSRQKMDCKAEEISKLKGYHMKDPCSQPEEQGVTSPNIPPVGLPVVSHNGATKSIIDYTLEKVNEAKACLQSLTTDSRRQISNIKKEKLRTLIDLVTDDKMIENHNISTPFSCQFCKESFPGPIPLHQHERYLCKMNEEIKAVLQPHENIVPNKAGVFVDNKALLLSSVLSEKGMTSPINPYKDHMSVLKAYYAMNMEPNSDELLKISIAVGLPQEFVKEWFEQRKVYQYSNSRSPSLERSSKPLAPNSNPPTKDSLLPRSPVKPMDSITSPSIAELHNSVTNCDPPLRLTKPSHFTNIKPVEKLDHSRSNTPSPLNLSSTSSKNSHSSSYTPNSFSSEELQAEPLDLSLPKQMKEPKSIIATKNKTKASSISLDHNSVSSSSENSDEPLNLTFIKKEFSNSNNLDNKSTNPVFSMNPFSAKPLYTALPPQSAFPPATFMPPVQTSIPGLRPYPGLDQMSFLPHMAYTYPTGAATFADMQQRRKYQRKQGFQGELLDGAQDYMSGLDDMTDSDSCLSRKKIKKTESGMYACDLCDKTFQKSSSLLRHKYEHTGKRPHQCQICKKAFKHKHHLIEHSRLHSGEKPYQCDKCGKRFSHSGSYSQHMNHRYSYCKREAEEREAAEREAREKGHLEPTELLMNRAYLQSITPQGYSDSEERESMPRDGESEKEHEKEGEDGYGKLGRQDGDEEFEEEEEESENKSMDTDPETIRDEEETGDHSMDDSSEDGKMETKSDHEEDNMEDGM
ZNF143, sequence (P52747 whole entry, looked up): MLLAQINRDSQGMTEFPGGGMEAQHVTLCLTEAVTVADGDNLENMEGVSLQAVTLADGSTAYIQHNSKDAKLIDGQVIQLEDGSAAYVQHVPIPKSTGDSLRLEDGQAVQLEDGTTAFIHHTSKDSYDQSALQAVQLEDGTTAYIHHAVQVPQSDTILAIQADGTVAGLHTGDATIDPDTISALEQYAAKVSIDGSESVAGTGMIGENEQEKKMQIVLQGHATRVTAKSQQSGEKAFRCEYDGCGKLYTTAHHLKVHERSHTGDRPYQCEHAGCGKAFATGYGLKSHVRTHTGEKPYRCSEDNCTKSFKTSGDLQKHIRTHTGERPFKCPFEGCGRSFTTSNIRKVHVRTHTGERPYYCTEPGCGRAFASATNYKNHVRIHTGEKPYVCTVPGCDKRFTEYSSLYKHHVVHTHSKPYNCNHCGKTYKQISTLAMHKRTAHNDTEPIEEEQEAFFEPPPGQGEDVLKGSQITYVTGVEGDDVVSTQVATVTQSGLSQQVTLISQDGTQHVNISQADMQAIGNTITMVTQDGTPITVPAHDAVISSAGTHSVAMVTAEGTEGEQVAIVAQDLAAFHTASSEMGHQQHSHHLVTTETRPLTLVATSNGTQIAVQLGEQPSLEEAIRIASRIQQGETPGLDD
ZER1, sequence (Q7Z7L7 whole entry, looked up): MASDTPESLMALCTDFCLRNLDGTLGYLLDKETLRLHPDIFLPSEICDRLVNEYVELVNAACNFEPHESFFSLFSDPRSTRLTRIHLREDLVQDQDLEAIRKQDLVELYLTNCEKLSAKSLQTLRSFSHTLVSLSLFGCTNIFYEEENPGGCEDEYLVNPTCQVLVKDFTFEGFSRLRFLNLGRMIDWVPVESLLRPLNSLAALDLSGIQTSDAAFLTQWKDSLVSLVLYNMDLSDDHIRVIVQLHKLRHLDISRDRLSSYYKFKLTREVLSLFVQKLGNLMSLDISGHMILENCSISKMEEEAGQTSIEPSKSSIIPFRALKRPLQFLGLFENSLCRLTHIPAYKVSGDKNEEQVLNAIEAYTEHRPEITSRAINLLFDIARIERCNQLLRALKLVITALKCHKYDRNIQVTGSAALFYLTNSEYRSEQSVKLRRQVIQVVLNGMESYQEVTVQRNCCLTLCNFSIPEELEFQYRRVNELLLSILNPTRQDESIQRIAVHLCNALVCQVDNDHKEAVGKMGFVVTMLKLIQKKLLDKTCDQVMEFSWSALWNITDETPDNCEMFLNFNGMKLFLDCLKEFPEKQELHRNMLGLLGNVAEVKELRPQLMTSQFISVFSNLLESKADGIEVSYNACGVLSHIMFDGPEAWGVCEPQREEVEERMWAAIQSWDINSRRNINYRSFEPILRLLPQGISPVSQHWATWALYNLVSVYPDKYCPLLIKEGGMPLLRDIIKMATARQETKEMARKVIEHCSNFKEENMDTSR
ZMAT2, sequence (Q96NC0 whole entry, looked up): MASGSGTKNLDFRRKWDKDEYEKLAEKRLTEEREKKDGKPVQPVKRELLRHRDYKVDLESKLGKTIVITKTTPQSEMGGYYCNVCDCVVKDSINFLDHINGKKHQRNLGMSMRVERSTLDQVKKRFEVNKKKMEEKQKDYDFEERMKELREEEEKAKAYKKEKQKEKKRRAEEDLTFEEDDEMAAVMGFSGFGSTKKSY

COc1ccc(Cn2ccc3ccc(C(=O)NO)cc32)cc1
inactive: ZEB2 -0.078 | ZER1 -0.236 | ZFAND5 -0.032 | ZFAND6 0.066 | ZFP91 -0.076 | ZFPL1 0.074 | ZMYM1 -0.056 | ZMYM3 0 | ZNF143 -0.035
active: ZMAT2 0.378

CCCS(=O)(=O)Nc1ccc(F)c(C(=O)c2c[nH]c3ncc(-c4ccc(Cl)cc4)cc23)c1F [vemurafenib]
inactive: ZEB2 0.256 | ZER1 -0.033 | ZFAND5 -0.106 | ZFAND6 -0.024 | ZFP91 -0.071 | ZFPL1 0.021 | ZMAT2 -0.021 | ZMYM1 -0.095 | ZMYM3 -0.109 | ZNF143 0.029

CCN(CC)Cc1ccc2cc(COC(=O)Nc3ccc(C(=O)NO)cc3)ccc2c1 [givinostat]
inactive: ZEB2 0.193 | ZER1 0.117 | ZFAND5 -0.016 | ZFAND6 0.017 | ZFP91 0.009 | ZFPL1 -0.09 | ZMAT2 -0.008 | ZMYM1 0.12 | ZMYM3 0.002 | ZNF143 -0.022

CCn1c(C(=O)N(C2CC2)C2CC2)cc2c3c(ncn3C)c(Nc3cc(C)n(C)n3)nc21
inactive: ZEB2 -0.041 | ZER1 0.045 | ZFAND5 0.063 | ZFAND6 0.046 | ZFP91 -0.028 | ZFPL1 0.042 | ZMAT2 0.022 | ZMYM1 -0.079 | ZMYM3 -0.029 | ZNF143 0.075

COc1cc2ncnc(Nc3ccc(F)c(Cl)c3)c2cc1OCCCN1CCOCC1 [gefitinib]
inactive: ZEB2 -0.086 | ZER1 -0.031 | ZFAND5 -0.006 | ZFAND6 -0.005 | ZFP91 0.02 | ZFPL1 0.065 | ZMAT2 -0.021 | ZMYM1 0.014 | ZMYM3 0.034 | ZNF143 -0.098

COc1cc(Nc2ncc3c(n2)-c2ccc(Cl)cc2C(c2c(F)cccc2OC)=NC3)ccc1C(=O)O [alisertib]
inactive: ZEB2 0.103 | ZER1 -0.006 | ZFAND5 -0.057 | ZFAND6 -0.079 | ZFP91 -0.013 | ZFPL1 0.014 | ZMAT2 -0.045 | ZMYM1 -0.021 | ZMYM3 0.057 | ZNF143 -0.05

CON(C)C(=O)N1N=C(c2cc(F)ccc2F)S[C@@]1(CCCN)c1ccccc1 [filanesib]
inactive: ZEB2 0.025 | ZER1 -0.006 | ZFAND5 0.073 | ZFAND6 -0.111 | ZFP91 0.183 | ZFPL1 -0.001 | ZMAT2 -0.084 | ZMYM1 0.067 | ZMYM3 0.012 | ZNF143 0.024

CN(C)CC(=O)Nc1ccc2[nH]c(=O)c3ccccc3c2c1
inactive: ZEB2 -0.124 | ZER1 -0.099 | ZFAND5 -0.119 | ZFAND6 -0.052 | ZFP91 -0.074 | ZFPL1 0 | ZMAT2 -0.018 | ZMYM1 -0.046 | ZMYM3 -0.067 | ZNF143 -0.025

CC[C@@H]1C(=O)N(C)c2cnc(Nc3ccc(C(=O)N[C@H]4CC[C@H](N5CCN(CC6CC6)CC5)CC4)cc3OC)nc2N1C(C)C [volasertib]
inactive: ZEB2 0.001 | ZER1 0.009 | ZFAND5 0.215 | ZFAND6 0.09 | ZFP91 0.016 | ZFPL1 -0.088 | ZMAT2 0.036 | ZMYM1 -0.118 | ZMYM3 -0.077
active: ZNF143 -0.289

CS(=O)(=O)c1ccc(-c2cnc(N)c(C(=O)Nc3ccccc3)n2)cc1
inactive: ZEB2 0.025 | ZER1 0.034 | ZFAND5 -0.035 | ZFAND6 -0.036 | ZFP91 -0.072 | ZFPL1 -0.045 | ZMAT2 -0.127 | ZMYM1 0.026 | ZMYM3 0.023 | ZNF143 -0.014

Cn1cc(-c2ccc3nnc(C(F)(F)c4ccc5ncccc5c4)n3n2)cn1
inactive: ZEB2 -0.135 | ZER1 -0.024 | ZFAND5 -0.036 | ZFAND6 -0.009 | ZFP91 -0.073 | ZFPL1 -0.03 | ZMAT2 -0.051 | ZMYM1 0.05 | ZNF143 0.041
active: ZMYM3 -0.246

Cc1cc(Nc2cc(N3CCN(C)CC3)nc(Sc3ccc(NC(=O)C4CC4)cc3)n2)n[nH]1 [tozasertib]
inactive: ZEB2 0.022 | ZER1 0.008 | ZFAND5 -0.076 | ZFAND6 -0.084 | ZFP91 0.01 | ZFPL1 0.009 | ZMAT2 -0.039 | ZMYM1 -0.043 | ZMYM3 -0.033 | ZNF143 0.057

CCN(CCCOc1ccc2c(Nc3cc(CC(=O)Nc4cccc(F)c4)[nH]n3)ncnc2c1)CCOP(=O)(O)O [barasertib]
inactive: ZEB2 0.117 | ZER1 0.034 | ZFAND5 -0.013 | ZFAND6 0.04 | ZFP91 -0.105 | ZFPL1 -0.032 | ZMAT2 -0.047 | ZMYM1 0.022 | ZMYM3 -0.076 | ZNF143 0.01

CN(CCOc1ccc(C[C@@H]2SC(=O)NC2=O)cc1)c1ccccn1 (racemic) [rosiglitazone]
inactive: ZEB2 0.078 | ZER1 0.103 | ZFAND5 -0.001 | ZFAND6 -0.015 | ZFP91 -0.101 | ZFPL1 -0.03 | ZMAT2 -0.019 | ZMYM1 0.029 | ZMYM3 0.001 | ZNF143 -0.037

CC(C)(C)Cn1c(N)nc2ccc(-c3[nH]c(C(C)(C)C)nc3-c3ccc(F)cc3)nc21 [ralimetinib]
inactive: ZEB2 -0.075 | ZER1 0.089 | ZFAND5 0.024 | ZFAND6 -0.048 | ZFP91 -0.033 | ZFPL1 0.152 | ZMAT2 -0.024 | ZMYM1 0.078 | ZMYM3 -0.07 | ZNF143 0.112

Cc1ccc(C(=O)N(CCCN)[C@@H](c2nc3cc(Cl)ccc3c(=O)n2Cc2ccccc2)C(C)C)cc1 [ispinesib]
inactive: ZEB2 0.05 | ZER1 0.153 | ZFAND5 -0.07 | ZFAND6 -0.082 | ZFP91 -0.227 | ZFPL1 0.236 | ZMAT2 0.042 | ZMYM1 -0.122 | ZMYM3 -0.013 | ZNF143 -0.038

CNc1nc(-c2ccc3c(N)n[nH]c3c2)cc(N2C[C@@H](C(=O)NC3CCCCC3)CC[C@H]2C)n1
inactive: ZEB2 -0.09 | ZER1 -0.245 | ZFAND5 -0.072 | ZFAND6 -0.017 | ZFP91 -0.007 | ZFPL1 -0.031 | ZMAT2 -0.058 | ZMYM1 -0.021 | ZMYM3 -0.004 | ZNF143 -0.118

CCCc1cc(C)[nH]c(=O)c1CNC(=O)c1cc(-c2ccnc(N3CCN(C)CC3)c2)cc2c1cnn2C(C)C
inactive: ZEB2 -0.067 | ZER1 -0.125 | ZFAND5 -0.038 | ZFAND6 -0.051 | ZFP91 0.074 | ZFPL1 -0.05 | ZMAT2 -0.044 | ZMYM1 -0.017 | ZMYM3 0.067 | ZNF143 -0.006

C[C@H](Nc1ncnc2nc[nH]c12)c1cc2cccc(Cl)c2c(=O)n1-c1ccccc1 [duvelisib]
inactive: ZEB2 0.05 | ZER1 -0.154 | ZFAND5 -0.063 | ZFAND6 0.032 | ZFP91 -0.038 | ZFPL1 0.046 | ZMAT2 0.014 | ZMYM1 -0.096 | ZMYM3 0.021 | ZNF143 -0.146

Fc1ccc(Cl)cc1-c1nc(Nc2ccncc2)c2nccnc2n1
inactive: ZEB2 -0.099 | ZER1 -0.022 | ZFAND5 0.003 | ZFAND6 -0.05 | ZFP91 0.007 | ZFPL1 0.101 | ZMAT2 0.018 | ZMYM1 -0.057 | ZMYM3 -0.012 | ZNF143 -0.058

CS(=O)(=O)CCNCc1ccc(-c2ccc3ncnc(Nc4ccc(OCc5cccc(F)c5)c(Cl)c4)c3c2)o1 [lapatinib]
inactive: ZEB2 0.019 | ZER1 -0.057 | ZFAND5 0.038 | ZFAND6 -0.106 | ZFP91 0.173 | ZFPL1 -0.035 | ZMAT2 0.016 | ZMYM1 0.082 | ZMYM3 0.007 | ZNF143 -0.011

NC(=O)Nc1cc(-c2cccc(F)c2)sc1C(=O)N[C@H]1CCCNC1
active: ZMAT2 0.282
inactive: ZEB2 0.003 | ZER1 -0.046 | ZFAND5 -0.041 | ZFAND6 0.12 | ZFP91 -0.044 | ZFPL1 -0.04 | ZMYM1 -0.108 | ZMYM3 -0.042 | ZNF143 0.07
